KCNQ2 enhance – KCNQ2 (rat) channel potentiation; CHO-K1 KCNQ2, FluxOR thallium flux fluorescence; hits give high values; actives 0.54% (n = 310,000); O88943; AID 2239; B-score at 10 µM;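 active means fluorescence ratio B-score at least 3 SD of library B-scores, with initial fluorescence B-score within 3 of them, cut at about 5.3 in these data; same plate scores as AID 2156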;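 further: B-score of peak minus minimum over baseline fluorescence ratio after K+ and Tl+ stimulus; positive B-score means potentiation of KCNQ2 with more thallium influx and brighter signal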
Target sequence (O88943 whole entry, looked up): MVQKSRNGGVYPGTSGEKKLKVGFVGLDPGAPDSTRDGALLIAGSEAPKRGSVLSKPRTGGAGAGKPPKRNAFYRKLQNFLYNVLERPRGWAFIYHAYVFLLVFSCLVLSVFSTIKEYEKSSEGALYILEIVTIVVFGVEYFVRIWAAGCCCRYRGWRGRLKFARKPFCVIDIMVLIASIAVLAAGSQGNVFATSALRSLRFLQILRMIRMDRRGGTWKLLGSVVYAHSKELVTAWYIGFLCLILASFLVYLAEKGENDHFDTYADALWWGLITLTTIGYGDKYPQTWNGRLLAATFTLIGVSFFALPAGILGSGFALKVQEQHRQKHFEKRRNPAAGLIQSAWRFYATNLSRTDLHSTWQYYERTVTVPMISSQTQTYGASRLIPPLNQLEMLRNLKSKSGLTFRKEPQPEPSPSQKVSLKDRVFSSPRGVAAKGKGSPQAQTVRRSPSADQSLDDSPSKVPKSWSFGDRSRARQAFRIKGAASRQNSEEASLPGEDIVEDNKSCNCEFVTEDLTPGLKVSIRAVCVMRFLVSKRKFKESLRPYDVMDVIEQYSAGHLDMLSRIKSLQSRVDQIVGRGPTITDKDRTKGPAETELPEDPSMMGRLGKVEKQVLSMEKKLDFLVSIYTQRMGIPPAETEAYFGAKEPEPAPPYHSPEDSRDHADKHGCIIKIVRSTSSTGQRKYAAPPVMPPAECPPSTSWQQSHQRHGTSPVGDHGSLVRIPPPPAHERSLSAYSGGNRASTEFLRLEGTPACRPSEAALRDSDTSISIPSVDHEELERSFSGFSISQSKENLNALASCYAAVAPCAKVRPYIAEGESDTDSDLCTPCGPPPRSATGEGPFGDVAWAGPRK
KCNQ2 block – blocks the rat KCNQ2 potassium channel; O88943; CHO-K1 KCNQ2, FluxOR thallium flux, 20 min; hits give low values; B-score at 10 µM; actives 1.1% (n = 310,000); AID 2156;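 active means fluorescence ratio B-score at most minus 3 library SDs, with starting brightness B-score within 2 library SDs, cut at about -5.5 in these data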
KCNQ2 block conf – rat KCNQ2 channel inhibition, confirmatory screen; shares compounds with KCNQ2 block; KCNQ2-expressing cells, thallium flux; hits give low values; activity change, negative = inhibition, % at 10 µM; actives 57% (n = 1,000)
KCNQ1 spec – selectivity of KCNQ2 inhibitors against human KCNQ1 | shares compounds with KCNQ2 block | KCNQ1-expressing cells, FluxOR thallium flux fluorescence; hits give low values | activity change, negative = inhibition, % at 10 µM | actives 15% (n = 1,000) | AID 493026;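 active means activity change at least 3 SD of negative controls below their mean in both duplicate wells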;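 further: CHO cells stably transfected with KCNQ1 and depolarized by potassium stimulus; peak minus minimum fluorescence over baseline after thallium addition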
CHO Tl ctr – activity in parental CHO cells lacking KCNQ2 | AID 493029 | shares compounds with KCNQ2 block | activity change, % at 10 µM | actives 14% (n = 1,000) | thallium flux counter-screen; hits give low values
KCNQ2 inh confirm – blocks rat KCNQ2 current in automated patch clamp; shares compounds with KCNQ2 block; KCNQ2-expressing cells; calls only at 10 µM; actives 49% (n = 550)
Large screens that a line does not name were inactive (follow-up assays come after a bar, where shown). Shown are actives, neighbours in structure and some others; about 1.6% of the full set was active somewhere. Unless noted, how the calls were made is not given here.

CC(C)(C)NCC(O)Cn1cc(C=O)c2ccccc21 (centres undefined)	none
CN(Cc1ccccc1)C(=O)COc1ccc(C(C)(C)C)cc1	KCNQ2 block -5.6
Cn1c(-[n+]2c(-c3ccccc3)cc(-c3ccccc3)cc2-c2ccccc2)nc2c([N+](=O)[O-])cccc21	none (no result: KCNQ2 enhance)
CC1=Nc2ccccc2/C1=C/c1sc(=N)n(-c2nccs2)c1O	KCNQ2 block -9.9 | KCNQ2 block conf -52% | KCNQ1 spec -62% | CHO Tl ctr -57% | KCNQ2 inh confirm inactive
COc1ccc(NC(=O)CN(C)C(=O)c2cc(C)on2)cc1	none
Cc1ccc(O)c(C2=Nc3ccccc3N=C(c3cccs3)C2)c1	KCNQ2 block -5.6
COc1ccc(NC(=O)C(C)N2C(=O)c3ccccc3C2=O)cc1S(=O)(=O)N1CCOCC1 (centres undefined)	none (no result: KCNQ2 enhance)
O=[N+]([O-])c1cccc(P(=O)(O)c2cccc([N+](=O)[O-])c2)c1	none
COc1ccc(CCN(C)C(=O)c2cc(-c3ccc(C)cc3)nc3ccccc23)cc1OC	KCNQ2 block -6.7 | KCNQ2 block conf -45% | KCNQ1 spec -46% | CHO Tl ctr -42% | KCNQ2 inh confirm active
O=C(Nc1cccc(F)c1)/C(=C\c1ccco1)NC(=O)c1ccco1	none (no result: KCNQ2 enhance)
C=CCn1c(O)c(N=NC(=O)CNC(=O)Cc2ccccc2)c2ccccc21	none
Cn1cnc([N+](=O)[O-])c1N=C(N)N	none (no result: KCNQ2 enhance)
C=C(C)c1ccc(C(C)(C)NC(=O)N(Cc2ccccc2)Cc2ccco2)cc1	KCNQ2 block -6.9 | KCNQ2 block conf -16% | KCNQ1 spec inactive | CHO Tl ctr inactive | KCNQ2 inh confirm inactive
COc1cc2c(C(=O)N3CCN(c4ccccc4)CC3)c(C)oc2cc1Br	KCNQ2 block -7.4 | KCNQ2 block conf -37% | KCNQ1 spec inactive | CHO Tl ctr inactive | KCNQ2 inh confirm active
O=S(=O)(c1ccc2nc(N3CCN(c4ccccc4)CC3)ccc2c1)N1CCCCC1	none
CC(=O)Nc1ccccc1P(=O)(c1ccccc1)c1ccccc1OC(C)=O (centres undefined)	none (no result: KCNQ2 enhance)
COc1cccc(-n2c(SCC(=O)NCc3cccs3)nc3ccccc3c2=O)c1	none (no result: KCNQ2 enhance)
Cc1nc2c(C)cccn2c1/C(O)=C1\C(=O)C(=O)N(CCN2CCOCC2)C1c1cccs1 (centres undefined)	none
CCC12CC3CC(C1)CC(C(=O)NNC(N)=O)(C3)C2	none (no result: KCNQ2 enhance)
COc1ccc(CCN(Cc2cc3cc(C)cc(C)c3nc2Cl)C(=O)C2CC2)cc1	KCNQ2 block -8.6 | KCNQ2 block conf -32% | KCNQ1 spec inactive | CHO Tl ctr inactive | KCNQ2 inh confirm inactive
CCOc1ccc(N(CC(=O)Nc2cc(C)ccc2C)S(=O)(=O)c2c(C)[nH]c(=O)[nH]c2=O)cc1	none (no result: KCNQ2 enhance)
Cc1cccc(NC(=O)NNC(=O)COc2ccc3ccccc3c2)c1	none (no result: KCNQ2 enhance)
CCCOC(=O)C1C2C=CC(C3CC23)C1C(=O)OCC(=O)c1ccccc1 (centres undefined)	KCNQ2 block -9.45 | KCNQ2 block conf inactive | KCNQ1 spec inactive | CHO Tl ctr inactive
COc1ccc(C)cc1N(CC(=O)NC1CCCC1)C(=O)Cn1nnc(-c2ccc(C)o2)n1	none (no result: KCNQ2 enhance)
Cc1ccc(-n2c(SCC(=O)Nc3ccc4c5c(cccc35)CC4)nc(O)cc2=O)cc1	none
COc1cc(OC)cc(C(=O)N2CCC(C(=O)Nc3ccc4c(c3)OCCO4)CC2)c1	none (no result: KCNQ2 enhance)
CN1C(=O)C(C)(C)c2cc(S(=O)(=O)N3CCCC(C(=O)NCc4ccccc4Cl)C3)ccc21 (centres undefined)	none
O=C(O)Cc1sc(Nc2cccc3ccccc23)nc1-c1ccc(Cl)cc1	KCNQ2 block -8.2 | KCNQ2 block conf inactive | KCNQ1 spec inactive | CHO Tl ctr inactive
CCN(CC)CCC(=O)c1ccc(F)cc1	KCNQ2 block -9 | KCNQ2 block conf -36% | KCNQ1 spec inactive | CHO Tl ctr inactive | KCNQ2 inh confirm inactive
COc1ccc(-c2cc(C(=O)NCC3CCCO3)c3ccccc3n2)cc1 (centres undefined)	none
CC(C)[C@H](NC(=O)OCc1ccccc1)C(=O)OCC(=O)NCCc1ccccc1	KCNQ2 block -7.07 | KCNQ2 block conf inactive | KCNQ1 spec inactive | CHO Tl ctr inactive
Cc1ccc(C(=O)N2CCN(c3ccc(F)cc3)CC2)cc1S(=O)(=O)N1CCCCC1	none (no result: KCNQ2 enhance)
O=C(NC(=S)Nc1cccc2c(O)cccc12)c1ccco1	none
O=[N+]([O-])c1cccc(OCCN2CCC(Cc3ccccc3)CC2)c1	KCNQ2 block -8.2 | KCNQ2 block conf inactive | KCNQ1 spec inactive | CHO Tl ctr inactive
CCn1c(SCc2cccc(F)c2)nnc1-c1ccncc1	none
NC(N)=N/N=C/c1ccccc1	none (no result: KCNQ2 enhance)
COc1ccccc1Nc1nc(NCCO)c2ccccc2n1	none
CN(C)c1nc(NCc2ccccc2)nc(N/N=C/c2ccc(Cl)cc2Cl)n1	KCNQ2 block -8.8 | KCNQ2 block conf inactive | KCNQ1 spec inactive | CHO Tl ctr inactive
CCN(CC)C(=O)c1cc2c(=O)c3cc(F)ccc3oc2nc1C	KCNQ2 block -9.56 | KCNQ2 block conf -23.0% | KCNQ1 spec inactive | CHO Tl ctr inactive | KCNQ2 inh confirm active
CCN(CC(=O)NCc1ccc(Cl)cc1)C(=O)CSc1cc(C)ccc1C	KCNQ2 block -8.2 | KCNQ2 block conf -22% | KCNQ1 spec inactive | CHO Tl ctr inactive | KCNQ2 inh confirm active
Cc1ccc(S(=O)(=O)NCCC(=O)N2CCCCCCC2)cc1C	none
O=C(OCC(=O)N(C1CCCCC1)C1CCCCC1)c1ccccc1O	KCNQ2 block -7.3 | KCNQ2 block conf -36% | KCNQ1 spec inactive | CHO Tl ctr inactive | KCNQ2 inh confirm active
CC1CCC(=C(C#N)c2nc(-c3cc4ccccc4oc3=O)cs2)CC1 (centres undefined)	KCNQ2 block -8.5 | KCNQ2 block conf inactive | KCNQ1 spec inactive | CHO Tl ctr inactive
Cc1ccc(OC(=O)c2ccc(Cl)c([N+](=O)[O-])c2)cn1	none
N/C(=N\OC(=O)CSc1ccccc1)c1ccc([N+](=O)[O-])cc1	none (no result: KCNQ2 enhance)
CS(=O)(=O)N1CCN(CC(=O)NC2CCCCC2)CC1	none (no result: KCNQ2 enhance)
Cc1cccc(N2CC(C(=O)Nc3ccc(S(=O)(=O)Nc4nccs4)cc3)CC2=O)c1C (centres undefined)	none (no result: KCNQ2 enhance)
CSCCC(NC(=O)COc1ccccc1)C(=O)N1CCCC(C(F)(F)F)C1 (centres undefined)	KCNQ2 block -7 | KCNQ2 block conf inactive | KCNQ1 spec inactive | CHO Tl ctr inactive
Cc1ccc2nc(-c3cccc(Br)c3)cc(C(=O)NCC3CCCO3)c2c1 (centres undefined)	none (no result: KCNQ2 enhance)
Cc1cc(Cl)ccc1N(CC(=O)NCc1ccccc1)S(C)(=O)=O	none (no result: KCNQ2 enhance)
Cc1ccc(C2NC(=O)Cc3ccccc32)cc1 (centres undefined)	none
CCN(CC)CCNC(=O)c1ccc(NC(=O)c2cn(-c3ccccc3)nc2-c2cccs2)cc1	KCNQ2 block -12 | KCNQ2 block conf -42% | KCNQ1 spec -50% | CHO Tl ctr -37% | KCNQ2 inh confirm active
Cc1cc(C)c(N=C2CCCN2Cc2ccccc2)c(C#N)c1	KCNQ2 block -8.79 | KCNQ2 block conf -31.5% | KCNQ1 spec inactive | CHO Tl ctr inactive | KCNQ2 inh confirm active
CCCn1c(=NC(=O)c2ccco2)c(C(=O)OCC)cc2c(=O)n3ccccc3nc21	none

Assay outcomes (PubChem)
